Inconclusive results are not listed. Values without a mark were called inactive. Activity calls are given as the source filed them. The call rests on the fitted dose curve; in most records, active means well fitted cell-killing curve with a large enough effect; inconclusive means small, poorly fitted or top-dose-only effect; inactive means flat fitted curve, though single readings scatter. Numbered stars: 1 amine (or outer) side, 2 acyl side, 3 side chain; on linkers, the order of the positions; unused ones are H or OH. Bridge positions count the residues as written; N and C are the ends. Square brackets hold non-standard residues; d marks the D form. Peptide text beside a SMILES is read from it. I, II: the chains in the order shown. Actinocin(9to1) = Cc1c2oc3c(C)ccc(C(=O)[*:1])c3nc-2c(C(=O)[*:2])c(N)c1=O; NMeV = CN[C@H](C(=O)O)C(C)C; Sar = CNCC(=O)O
Assay: Cell Viability - LYMP2-021 (AID 974);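 further: compound exposure lasts 24 hours at 37 °C; nearly all actives have a fitted effect of over 55% in size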
Conditions: LYMP2-021 lymphoblastoid cells viability; series mostly up to 92.2 µM; activity change, negative = cytotoxicity: at the top concentration
Description: NIH Chemical Genomics Center [NCGC]
NIH Molecular Libraries Screening Centers Network [MLSCN]
National Institutes of Environmental Health Sciences [NIEHS]
National Toxicology Program [NTP]
We have developed a 1536-well cell-based assay for quantitative high throughput screening (qHTS) against a number of cell lines to determine in vitro cytotoxicity of small molecules. This particular assay uses a human lymphoblastoid cell line (LYMP2-021) purchased from Coriell Institute for Medical Research.
NCGC Assay Protocol Summary:
The CellTiter-Glo luminescent cell viability assay (Promega) is a homogeneous method to measure the number of viable cells in culture. The end point readout of this assay is based on quantitation of intracellular ATP, an indicator of metabolic activity, using the luciferase reaction. Luciferase catalyzes the oxidation of beetle Luciferin to oxyluciferin and light in the presence of ATP. The luminescent signal is proportional to amount of ATP present.
Using the CellTiter-Glo luminescent cell viability assay, the amount of cellular ATP was measured in the lymphoblastoid cell line with complete culture medium following compound treatment for 24 hours. The assay was performed in opaque white Kalypsys 1536-well plates. In the screen, tetraoctylammonium bromide was used as positive control. Library compounds were measured for their ability to cause acute toxicity in the cell line, as reflected by a decrease in intracellular ATP levels, in a concentration-dependent manner. […] AC50 values were determined from concentration-response data modeled with the standard Hill equation.
qHTS protocol for CellTiter Glo lymphoblastoid cellular assay
[Step] [Parameter] [Value] [Description]
1. Reagent; 5 uL; 2500 lymphoblastoid cells/well
2. Time; 5 hr; 37 C incubation
4. Controls; 23 nL; Tetraoctylammonium bromide 6.4pM to 92 uM
5. Time; 24 hr; 37 C incubation
6. Reagent; 5 uL; CellTiter Glo reagent
7. Time; 30 min; Room Temperature
8. Detection; Luminescence; Viewlux plate reader
Keywords: cell viability, cytotoxicity, lymphoblastoid cell line, luminescence, NTPHTS, NTPHTS_NCGC, NIEHS, DSSTox, MLSMR, MLSCN, NIH Roadmap, qHTS, NCGC
On the % scale 0 is the no-effect control and ±100 the full control effect; potency means the concentration at half of the fitted maximal effect.

Structure (SMILES)	Potency	activity change, negative = cytotoxicity
Oc1ccc(O)cc1	50.1 µM (active)	
CCCCCCc1ccc(O)cc1O		-2.92%
O=C(O)CCCCC(=O)O		1.05%
C=CCc1ccc(O)c(OC)c1		-0.0511%
CC(O)C(=O)O (stereo not given)		-1.96%
C=C(CC)C(=O)c1ccc(OCC(=O)O)c(Cl)c1Cl	39.8 µM (active)	
CC(=O)Oc1ccc(C(c2ccc(OC(C)=O)cc2)c2ccccn2)cc1		-10.1%
C[C@]12CC[C@@H]3c4ccc(O)cc4CC[C@H]3[C@@H]1CC[C@@H]2O		-20.6%
CN(C)/N=N/c1nc[nH]c1C(N)=O		-0.124%
COC1=CC(=O)C[C@@H](C)[C@]12Oc1c(Cl)c(OC)cc(OC)c1C2=O		-7.7%
O=c1ccc2ccccc2o1		0.727%
Cc1c2oc3c(C)ccc(C(=O)N[C@@H]4C(=O)N[C@H](C(C)C)C(=O)N5CCC[C@H]5C(=O)N(C)CC(=O)N(C)[C@@H](C(C)C)C(=O)O[C@@H]4C)c3nc-2c(C(=O)N[C@@H]2C(=O)N[C@H](C(C)C)C(=O)N3CCC[C@H]3C(=O)N(C)CC(=O)N(C)[C@@H](C(C)C)C(=O)O[C@@H]2C)c(N)c1=O (I: T[dV]P[Sar][NMeV] / II: T[dV]P[Sar][NMeV]; ester I:1-I:C, II:1-II:C; linker I:N-II:N via Actinocin(9to1))	0.0025 µM (active)	
CC(=O)O[C@]1(C(C)=O)CC[C@H]2[C@@H]3C[C@H](C)C4=CC(=O)CC[C@]4(C)[C@H]3CC[C@@]21C	39.8 µM (active)	
Oc1c(Cl)cc(Cl)cc1Sc1cc(Cl)cc(Cl)c1O	39.8 µM (active)	
COc1cccc2c1C(=O)c1c(O)c3c(c(O)c1C2=O)C[C@@](O)(C(=O)CO)C[C@@H]3O[C@H]1C[C@H](N)[C@H](O)[C@H](C)O1	0.398 µM (active)	
CC(C)(C)CC(C)(C)c1ccc(OCCOCC[N+](C)(C)Cc2ccccc2)cc1	31.6 µM (active)	
Nc1ccc(C(=O)O)cc1		-2.67%
CC/C(=C(/CC)c1ccc(O)cc1)c1ccc(O)cc1		-23.5%
NC(=NCCCCCCN=C(N)/N=C(\N)Nc1ccc(Cl)cc1)/N=C(\N)Nc1ccc(Cl)cc1	39.8 µM (active)	
O=C1OC(c2ccc(O)cc2)(c2ccc(O)cc2)c2ccccc21		-4.51%

— PubChem BioAssay (NCATS)
